PubChem BioAssay (NCI)
About 83,000 compounds went through this panel and 20% of them were active in at least one assay; those are over-represented in the sample as a whole.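 Method: cells in 96-well plates; compound added at one concentration; 48 h incubation; percent growth measured; values under 10 scored active.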 Calls of active or inactive are those of the source.

Each molecule was assayed on HL-60(TB) leukemia (assay: NCI-60 one-dose screen, 48 h (100 = growth as untreated, 0 = no growth, -100 = all killed)). Conditions: 10 µM unless noted.

Structure (SMILES) | growth
COc1cccc(NC(=O)Nc2ccc(Oc3ncnc4[nH]c(C)c(C)c34)cc2)c1 | 88.4% (inactive)
CC(N)C(Cc1ccccc1)c1ccc(Cl)cc1 (stereo not given) | 66.5% (inactive)
CCCCC[C@@H]1Cc2cc(O)c(C(=O)O)c3c2[C@H](C[C@@]2(CCCO2)O3)O1 | 86.5% (inactive)
COc1ccc(/C(C)=C(\c2ccc(Cl)cc2)c2ccc(OCCN3CCCC3)cc2)cc1F | 0.205% (active)
CCN=Cc1c(O)c(O)c(C(C)C)c2cc(C)c(-c3c(C)cc4c(C(C)C)c(O)c(O)c(C=NCC)c4c3O)c(O)c12 | 27.3% (inactive)
COc1ccc2c(c1)O/C(=C/c1ccc(OCC(=O)Nc3ccc(S(N)(=O)=O)cc3)cc1)C2=O | 89.5% (inactive)
COc1ccc(-c2nnc(SCC(=O)Nc3ccc(C(=O)/C=C/c4ccc(Cl)cc4)cc3)o2)cc1OC | 93.1% (inactive)
Cc1ccccc1NC(=O)NC(CC(N)=O)c1ccc2c(c1)nc(-c1cccc(Oc3ccc(C(C)(C)C)cc3)c1)n2CCCN1CCCCC1C (stereo not given) | -3.28% (active)
ClCCOCCOc1ccc(C2CCCCC2)cc1 | 105% (inactive)
COc1ccc(C2c3ccc4ccccc4c3Oc3ncn(CCCn4ccnc4)c(=N)c32)cc1OC (stereo not given) | 40.7% (inactive)
COc1ccc(C(=O)N2C=Cc3ccccc3C2C#N)cc1 (stereo not given) | 66.5% (inactive)
CCOC(=O)CC1CSC(Nc2ccccc2)=N1 (stereo not given) | 102% (inactive)
NC1=CC(=O)c2ccccc2C1=O | 81.6% (inactive)
Oc1[nH]c2ccc(Cl)cc2c1/C=c1/ccc2c(c1)N=C(c1ccc(F)cc1)N=2 | 51.5% (inactive)
O=C(OCC1OC(n2cc(C(F)(F)F)c(=O)[nH]c2=O)CC1OC(=O)c1ccc([N+](=O)[O-])cc1)c1ccc([N+](=O)[O-])cc1 (stereo not given) | 62.7% (inactive)
CCc1ccc(-c2nnc(COc3ccc(-c4nc5ccc(C)cc5[nH]4)cc3OC)o2)cc1 | 6.14% (active)
CCc1nc(N)nc(N)c1C#CC(C)c1ccc(-c2ccncc2)cc1Cl (stereo not given) | -19.9% (active)
Cc1csc(N/N=C/c2ccncc2)n1 | 92.6% (inactive)
CCOC(=O)C(CC)n1c(=O)c2cc(OC)c(OC)cc2c2cnc3[nH]ccc3c21 (stereo not given) | 62.1% (inactive)
C=C1C(=O)O[C@H]2[C@H]1CC/C(Cn1cc(-c3ccccc3C(F)(F)F)nn1)=C\CC[C@@]1(C)O[C@@H]21 | -13.3% (active)

Structure (SMILES) | growth
Cn1c(O)c(C(/C=C/c2ccccc2)=Nc2ccccc2N)c(=O)n(C)c1=O | -39.4% (active)
C=C(c1ccc(OC)c(/C=C/C(=O)c2ccc3c(c2)OCO3)c1)c1cc(OC)c(OC)c(OC)c1 | 10.3% (inactive)
CCN(CC)C(=O)CC1=C(C)/C(=C/c2[nH]c(-c3ccc[nH]3)cc2OC)N=C1C | 0.518% (active)
CCOc1cc2ncc(C#N)c(Nc3ccc(F)c(Cl)c3)c2cc1NC(=O)/C=C/CN(C)C | -52.6% (active)
O=S(=O)(NCCNc1nccc(-c2c(-c3ccc(F)c(O)c3)nc3sccn23)n1)c1ccccc1 | 71% (inactive)
CCOC(=O)c1cc(Cl)c(O)c(Cl)c1 | 64.9% (inactive)
C[C@]12CCC3c4ccc(O)cc4C[C@@H](CCCCCCCCCS(=O)CCCC(F)(F)C(F)(F)F)C3C1CC[C@@H]2O (stereo not given in full) | 73.3% (inactive)
COc1ccc(C(=O)c2cc3c(N)c(C(=O)Nc4ccc(Br)cc4)sc3nc2C)cc1 | 80.2% (inactive)
CCOC(=O)c1ccc2c(c1)c1c(C)c3cnccc3c(C)c1n2C | -18.8% (active)
N=C(N)c1ccc(-c2ccc(-c3ccc(Cl)c(Cl)c3)s2)cc1 | -32% (active)
COc1ccc(Cl)cc1NC(=O)c1cc2c([nH]1)-c1nc(N)sc1CCC2 | 56.9% (inactive)
O=C1/C(=C\c2ccc(F)cc2)CN(C(=O)c2ccc([N+](=O)[O-])cc2)C/C1=C\c1ccc(F)cc1 | 65.1% (inactive)
O=C(Nc1ccc(Cl)c(Cl)c1)OCc1ccco1 | 32.1% (inactive)
CCCCCCCCCCSC(=N)N (tested in a mixture with another compound) | 62.8% (inactive)
CCC(C)NCC(=O)O (stereo not given) | 100% (inactive)
CC/C=C\C/C=C\C[C@H](O)C/C=C1/C(=O)C=C[C@H]1C/C=C\CCC(=O)OC | 1.46% [8.25 µM] (active)
O=C1C[C@H](Sc2nc(-c3ccc(F)cc3)cc(C(F)(F)F)n2)[C@H]2CO[C@@H]1O2 | 46.9% (inactive)
CN1C(=O)N(C)C2(c3ccccc3)N(CC(=O)Nc3ccccc3O)C(=O)NC12c1ccccc1 (stereo not given) | 98.9% (inactive)
Cc1ccc(-c2nc(C(Cl)Cl)nc3cc(C)nn23)cc1 | -1.36% (active)
CC(=O)N1N=C2N(Cc3ccccc3)C(=O)c3c(sc4c3CCCC4)N2C1c1cn(-c2ccccc2)nc1-c1ccc(Cl)cc1 (stereo not given) | 88.5% (inactive)
